Screening results (PubChem BioAssay)
FAS-TE inh – FAS thioesterase (human) inhibition; recombinant FAS-TE, OMFH fluorogenic substrate, fluorescence endpoint; inhibition, % at 15 µM; 360,000 tested, 0.67% active;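 active = compounds whose normalised, plate-corrected inhibition of enzyme fluorescence in the single-dose primary screen is 50% or more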;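 note: 0% = DMSO with enzyme and 100% = substrate without enzyme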
p97 inhibitor – inhibitors of human p97 ATPase | 220,000 tested, 0.42% active | AID 1481 | P55072 | inhibition, % at 8 µM | recombinant p97 ATPase, Kinase-Glo ATP luminescence, 3 h; in the data active = inhibition above about 15%;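 note: 0% = DMSO vehicle and 100% = wells lacking enzyme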
Target sequence (P55072 whole entry, looked up): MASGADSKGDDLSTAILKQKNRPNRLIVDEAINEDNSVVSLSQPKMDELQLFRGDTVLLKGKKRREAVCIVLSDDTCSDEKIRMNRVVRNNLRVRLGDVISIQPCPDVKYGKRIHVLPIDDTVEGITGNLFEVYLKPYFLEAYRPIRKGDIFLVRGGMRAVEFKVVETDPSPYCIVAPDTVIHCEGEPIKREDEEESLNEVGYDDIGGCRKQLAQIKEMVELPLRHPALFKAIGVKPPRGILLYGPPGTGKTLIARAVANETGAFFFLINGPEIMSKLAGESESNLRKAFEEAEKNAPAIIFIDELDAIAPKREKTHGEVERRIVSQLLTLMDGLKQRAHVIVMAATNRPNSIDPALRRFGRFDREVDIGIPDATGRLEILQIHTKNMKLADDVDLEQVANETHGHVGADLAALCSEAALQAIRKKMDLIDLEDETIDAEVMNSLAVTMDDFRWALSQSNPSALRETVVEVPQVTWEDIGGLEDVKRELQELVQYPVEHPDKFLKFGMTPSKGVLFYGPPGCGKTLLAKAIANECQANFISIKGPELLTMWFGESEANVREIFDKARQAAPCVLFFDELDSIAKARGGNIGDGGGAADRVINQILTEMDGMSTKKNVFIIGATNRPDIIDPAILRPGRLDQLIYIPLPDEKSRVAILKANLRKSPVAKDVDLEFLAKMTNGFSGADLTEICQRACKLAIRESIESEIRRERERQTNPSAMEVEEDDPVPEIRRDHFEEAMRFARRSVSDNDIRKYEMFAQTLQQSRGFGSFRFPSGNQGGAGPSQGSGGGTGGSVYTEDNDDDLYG
DTT redox prof – compounds producing H2O2 with reducing agent – biochemical, NIH compound library profiling, artefact control for MLSCN library redox annotation, primary screen. DTT-dependent redox cycling H2O2, phenol red/HRP absorbance; 100% = 100 µM peroxide control, 0% = buffer. activation, % at 10 µM. 200,000 tested, 0.03% active;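 active = activation of at least 50% relative to the plate's high and low controls in the primary single-dose screen; inactive = activation below 50%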;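 note: compound incubated with DTT at 0.8 mM final as the reducing agent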
PKD1 kinase inh – PKD1 (human) kinase inhibition; Q15139; 200,000 tested, 0.056% active; inhibition, % (concentration not given with the values); PKD1 kinase fluorescence polarization assay; AID 797; in the data active = inhibition above about 50%
SUMO HTRF inh – blocks human SUMOylation mediated by UBC9 | P63279 | HTRF SUMOylation assay, SAE1/SAE2 + UBC9, in vitro | inhibition, % at 35 µM | 290,000 tested, 0.36% active | AID 2006; in the data active = inhibition above about 50%, passing the limit was not always enough
Furin inh – blocks human furin protease activity | 220,000 tested, 0.061% active | inhibition, % at 20 µM or 30 µM | P09958 | purified furin, fluorogenic substrate cleavage; in the data active = inhibition above about 25%
FAS-TE conf – FAS thioesterase (human) inhibition, confirmation; shares compounds with FAS-TE inh; recombinant FAS-TE, OMFH fluorogenic substrate, fluorescence; inhibition, % at 15 µM; 2,300 tested, 45% active; AID 624325;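 active = compounds inhibiting the enzyme by at least 50% at 15 µM in any one of the replicates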;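 note: 0% = enzyme with DMSO only and 100% = wells lacking enzyme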
Starred values were filed as active, the others as inactive; x = no result shown. This is a sample that favours compounds with a hit; in the whole collection about 1.2% have one here.

SMILES | FAS-TE inh | p97 inhibitor | DTT redox prof | PKD1 kinase inh | SUMO HTRF inh | Furin inh | FAS-TE conf
COC(=O)C1=C(C(=O)OC)[C@@H]2N(Cc3ccccc3)c3ccccc3[C@@]23C[C@@H](C(=O)OC)N(C(=O)CC(C)C)C3=N1 | 77.0* | x | x | x | -1.4 | -21.2 | 27.6
CCCc1cc(=O)[nH]c(SCc2ccccc2)n1 | -11.1 | -8.1 | -0.3 | -4.8 | 14.2 | 4.5 | x
COc1cc(CNc2nc(C)c([N+](=O)[O-])c(C)c2C#N)cc(OC)c1OC | 54.9* | 2.0 | 0.0 | 5.1 | -16.4 | 1.2 | 58.8*
CCc1ccccc1NC(=O)C(CC)Sc1nc2cc3c(cc2c(=O)n1Cc1ccco1)OCO3 (configuration not stated) | -9.9 | -0.6 | 1.2 | 0.5 | 8.8 | -5.5 | x
CC(C)(C)NC(=O)CC1C[C@H](C(=O)N2CCOCC2)[C@@]2(CCC3CCCC3)c3[nH]c4ccccc4c3CCN2C1=O (some centres not stated) | 80.7* | x | x | x | x | x | 76.0*
O=C(/C=C/c1cccs1)N1CCC2(CC1)Oc1ccc(F)cc1C(=O)C21CC(c2ccccc2)=NO1 (configuration not stated) | 25.2 | x | x | x | 17.1 | -7.1 | x
N#C/C(=C\c1cccc([N+](=O)[O-])c1)C(=O)NCc1cccnc1 | 11.8 | 1.5 | 0.1 | 1.0 | -2.6 | -16.3 | x
CCOc1cc(C(=O)N=c2sccn2C)cc(Br)c1OC | 6.4 | x | x | x | -5.8 | x | x
Cc1csc(CN(C)C(=O)CC2C(=O)NCCN2Cc2ccc(F)c(F)c2)n1 (configuration not stated) | -5.7 | x | x | x | 1.4 | x | x
CCCOc1ccc(NC(=O)CC2C(=O)N(C)C(=S)N2Cc2cccs2)cc1 (configuration not stated) | 63.9* | -5.4 | 0.8 | -5.4 | -9.4 | -3.9 | 65.4*
Cc1ccc(Cn2cc(S(=O)(=O)c3ccc(Cl)cc3)c(=O)c3cc(F)ccc32)cc1 | 3.2 | 9.7 | 0.9 | 2.6 | -10.1 | -16.9 | x
Cc1nn(-c2ccccc2)c(N2CCCC2)c1/C=N/Nc1ccc(S(=O)(=O)Nc2ccccc2)cc1[N+](=O)[O-] | 52.7* | 2.7 | 1.9 | -4.1 | -22.9 | -8.1 | 4.8
O=C1C=C(c2ccc(Cl)c(C(F)(F)F)c2)C[C@@H](c2ccc(Cl)cc2)C1 | 54.5* | x | x | x | x | x | 33.5
CCOC(=O)c1ccc(Nc2nc(N3CCOCC3)nc(N3CCOCC3)n2)cc1 | 50.8* | x | x | x | -1.0 | x | 13.5
O=C(CN(C(=O)c1ccccc1Cl)C1CCCCC1)Nc1ccc(Cl)c([N+](=O)[O-])c1 | 62.5* | -0.8 | 1.8 | 1.7 | -28.4 | -18.9 | 13.6
N#C/C(=C\c1cccc([N+](=O)[O-])c1)C(=O)NCc1ccc(Cl)cc1 | 74.1* | 7.1 | -1.7 | -6.8 | 6.7 | -18.7 | 77.3*
N#C/C(=C\c1c(N2CCN(c3ccccc3)CC2)nc2ccccn2c1=O)S(=O)(=O)c1ccccc1 | 70.6* | x | x | x | 2.8 | x | 9.1
COc1ccccc1C(CNC(=O)C(C)Oc1ccc(Br)cc1)N1CCCC1 (configuration not stated) | -5.4 | x | x | x | x | x | x
Cc1ccc(S(=O)(=O)c2nnn3c2nc(N2CCC(C(N)=O)CC2)c2ccccc23)cc1C | 52.8* | x | x | x | 4.2 | x | 61.1*
CC(C)C[C@H]1C(=O)N2CCC[C@H]2[C@]2(O)O[C@](NC(=O)C3C=C4c5cccc6[nH]c(Br)c(c56)C[C@H]4N(C)C3)(C(C)C)C(=O)N12 (some centres not stated) | 52.1* | x | x | x | x | x | 25.4
O=C(NC(Cc1c[nH]c2ccccc12)C(=O)Nc1ccc(F)c([N+](=O)[O-])c1)c1cccs1 (configuration not stated) | 63.1* | 8.3 | 0.9 | 5.9 | -25.7 | -19.2 | 63.3*
COC(=O)c1ccc(COc2ccc(CNCc3ccc(Cl)cc3)cc2)cc1 | 6.7 | x | x | x | 20.3 | x | x
Cc1ccc(S(=O)(=O)N2CCOCC2)cc1NC(=O)CSc1nc2ccccc2c(=O)n1Cc1ccccc1 | 50.3* | 5.4 | 0.0 | -10.6 | -14.5 | -23.4 | 23.8
COc1ccccc1/C=C(\NC(=O)c1ccc(OC)c(OC)c1)C(=O)Nc1cc([N+](=O)[O-])ccc1C | 60.4* | 3.9 | -0.1 | -1.2 | -1.8 | -25.7 | 71.0*
C/C(=N/Nc1ccc(C(=O)O)cc1)c1ccc2c(c1)Nc1ccccc1S2 | 51.5* | x | x | x | x | x | 62.1*
SMILES | FAS-TE inh | p97 inhibitor | DTT redox prof | PKD1 kinase inh | SUMO HTRF inh | Furin inh | FAS-TE conf
Cc1cccc(C)c1N1CCN(c2nc(N(C)C)oc(=O)c2C#N)CC1 | 56.2* | -0.7 | 2.5 | 0.5 | -7.2 | -18.6 | 16.8
Cc1cc(C)c(Cn2cnc(-c3ccc([N+](=O)[O-])cc3)c2)c(C)c1 | 53.8* | -6.1 | -4.6 | -2.6 | -32.9 | 7.5 | 52.8*
COc1ccc(C(=O)Nc2ncccc2C)cc1S(=O)(=O)N1CCCc2ccccc21 | -3.4 | x | x | x | x | x | x
C[C@]12c3[nH]c4ccccc4c3CCN1C(=O)C(CC(=O)NCCc1ccccn1)C[C@@H]2C(=O)N1CCOCC1 (some centres not stated) | -5.2 | x | x | x | x | x | x
CC1=C(O)C(=O)C(c2c(C)cc(C)c(Br)c2C)=C(O)C1=O | 68.0* | x | x | x | x | x | 78.3*
COCCN(C(=O)COC(=O)CCSc1ccc(F)cc1)c1c(N)n(Cc2ccccc2)c(=O)[nH]c1=O | -4.9 | x | x | x | x | x | x
Cc1csc(NC(=O)c2ccc(=O)[nH]c2)n1 | -5.2 | x | x | x | 28.8 | x | x
CC(C)(C)c1ccc(Cn2cnc(-c3ccc([N+](=O)[O-])cc3)c2)cc1 | 51.4* | -0.8 | 1.4 | 4.5 | -13.0 | -14.5 | 30.9
COc1ccc([N+](=O)[O-])cc1NC(=O)C1(c2ccccc2)CCOCC1 | 50.7* | 3.5 | -1.8 | -4.8 | -6.3 | 10.1 | 52.6*
COc1ccc(C(=O)Nc2ccc(S(=O)(=O)N3CCCCC3)cc2)cc1 | 14.5 | -5.2 | 10.6 | -1.6 | 17.7 | -14.4 | x
COc1ccc2cc(C=NS(=O)(=O)c3ccc(C)cc3)n(C)c2c1 | -8.5 | x | x | x | x | x | x
Cc1ccc([N+](=O)[O-])cc1NC(=O)c1ccc(C(C)(C)C)cc1 | 68.2* | 1.6 | -6.9 | 10.1 | -17.4 | -25.3 | 72.1*
O=[N+]([O-])c1cccc(-c2ccc(SCc3cccnc3)nn2)c1 | 52.9* | -2.3 | -0.9 | 0.5 | 10.2 | -2.4 | 57.6*
COc1ccccc1NS(=O)(=O)c1cccc(C(=O)N/N=C/c2c(C)nn(-c3ccccc3)c2N2CCCC2)c1 | 61.7* | -0.7 | -0.4 | -9.5 | 19.9 | -5.0 | 15.1
CCN(CC)C(=O)C1=C(C)N(Cc2ccc(F)cc2)C(=O)C(CC(=O)NC(c2ccccc2)c2ccccc2)C1 (configuration not stated) | 54.5* | x | x | x | x | x | 30.5*
CCCCn1c(N)c(N(CC(C)C)C(=O)Cc2ccc(S(=O)(=O)N3CCOCC3)s2)c(=O)[nH]c1=O | -117.6 | x | x | x | x | x | x
O=C(O)c1ccccc1NS(=O)(=O)c1ccc(N/N=C/c2ccc(O)c(O)c2)c([N+](=O)[O-])c1 | 37.4 | x | x | x | x | x | x
Cc1n[nH]c2ccc([N+](=O)[O-])cc2c1=O | 0.2 | x | x | x | x | x | x
C/C(=N\Nc1ccc(C)c(Cl)c1)c1cccnc1 | 9.5 | x | x | x | 14.7 | x | x
